The term residual activity denotes the signal under treatment as a percentage of the control signal.

The target in assay [1] is T1, Ephrin type-B receptor 1 (Homo sapiens) (UniProt P54762).
T1 sequence (whole entry): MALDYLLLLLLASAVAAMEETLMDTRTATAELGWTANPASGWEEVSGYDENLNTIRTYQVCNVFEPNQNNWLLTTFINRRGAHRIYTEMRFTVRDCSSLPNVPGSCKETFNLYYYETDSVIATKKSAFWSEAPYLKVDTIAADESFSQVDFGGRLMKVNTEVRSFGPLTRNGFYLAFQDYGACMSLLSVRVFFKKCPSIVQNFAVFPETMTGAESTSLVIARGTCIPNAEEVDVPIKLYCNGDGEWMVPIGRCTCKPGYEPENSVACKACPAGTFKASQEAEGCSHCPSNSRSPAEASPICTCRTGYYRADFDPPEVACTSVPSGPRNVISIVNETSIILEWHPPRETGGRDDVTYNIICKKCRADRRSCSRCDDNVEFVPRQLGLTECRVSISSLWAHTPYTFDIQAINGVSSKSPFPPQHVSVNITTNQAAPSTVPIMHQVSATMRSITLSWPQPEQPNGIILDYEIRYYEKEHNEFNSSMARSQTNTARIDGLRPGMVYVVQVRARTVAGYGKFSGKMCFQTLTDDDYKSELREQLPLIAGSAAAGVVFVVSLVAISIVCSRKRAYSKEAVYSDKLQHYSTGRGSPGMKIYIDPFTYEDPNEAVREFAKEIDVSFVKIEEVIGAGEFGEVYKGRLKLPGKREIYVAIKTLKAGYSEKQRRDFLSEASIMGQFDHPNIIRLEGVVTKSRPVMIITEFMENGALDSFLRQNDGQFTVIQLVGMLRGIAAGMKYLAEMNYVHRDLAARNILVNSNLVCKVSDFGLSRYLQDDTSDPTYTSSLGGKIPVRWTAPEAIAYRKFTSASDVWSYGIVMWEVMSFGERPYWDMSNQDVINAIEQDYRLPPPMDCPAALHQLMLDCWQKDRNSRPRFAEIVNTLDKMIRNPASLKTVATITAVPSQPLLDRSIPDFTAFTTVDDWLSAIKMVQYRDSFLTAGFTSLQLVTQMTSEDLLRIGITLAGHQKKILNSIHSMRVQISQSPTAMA
The following applies: at 10 µM.

In assay [2] the target is T2, Ephrin type-B receptor 2 (Homo sapiens) (UniProt P29323).
T2 sequence (whole entry): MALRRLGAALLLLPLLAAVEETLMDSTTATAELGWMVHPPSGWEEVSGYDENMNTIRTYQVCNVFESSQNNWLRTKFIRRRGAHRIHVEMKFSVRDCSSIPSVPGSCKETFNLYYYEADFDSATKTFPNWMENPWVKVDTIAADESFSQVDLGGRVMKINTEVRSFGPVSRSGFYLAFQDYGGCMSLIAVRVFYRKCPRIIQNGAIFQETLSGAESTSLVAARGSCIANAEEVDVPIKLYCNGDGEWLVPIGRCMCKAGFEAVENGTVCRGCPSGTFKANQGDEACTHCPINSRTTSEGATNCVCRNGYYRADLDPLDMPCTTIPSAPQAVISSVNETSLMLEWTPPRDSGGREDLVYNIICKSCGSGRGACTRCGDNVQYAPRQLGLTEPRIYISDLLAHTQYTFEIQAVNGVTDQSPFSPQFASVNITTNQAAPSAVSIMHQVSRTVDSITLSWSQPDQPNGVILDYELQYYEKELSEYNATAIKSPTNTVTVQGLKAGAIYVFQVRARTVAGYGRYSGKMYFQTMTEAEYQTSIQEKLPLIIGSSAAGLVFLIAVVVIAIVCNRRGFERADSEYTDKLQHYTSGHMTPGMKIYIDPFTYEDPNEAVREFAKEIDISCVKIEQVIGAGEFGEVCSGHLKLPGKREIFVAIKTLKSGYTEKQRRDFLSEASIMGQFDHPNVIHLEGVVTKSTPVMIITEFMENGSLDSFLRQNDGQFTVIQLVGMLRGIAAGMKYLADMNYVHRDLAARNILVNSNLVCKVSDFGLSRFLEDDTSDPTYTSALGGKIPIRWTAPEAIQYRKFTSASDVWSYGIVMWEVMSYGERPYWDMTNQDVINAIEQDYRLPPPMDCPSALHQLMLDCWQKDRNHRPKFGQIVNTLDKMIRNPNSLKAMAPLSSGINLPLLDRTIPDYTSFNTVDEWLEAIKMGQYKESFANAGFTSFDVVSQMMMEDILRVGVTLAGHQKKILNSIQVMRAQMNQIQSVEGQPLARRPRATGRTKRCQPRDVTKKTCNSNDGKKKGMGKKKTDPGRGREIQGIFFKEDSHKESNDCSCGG
To be noted: at 1 µM.

In assay [3] the target is T2, Ephrin type-B receptor 2 (Homo sapiens). To be noted: at 10 µM.
Assay [4] deals with T3, Ephrin type-B receptor 3 (Homo sapiens) (UniProt P54753).
T3 sequence (whole entry): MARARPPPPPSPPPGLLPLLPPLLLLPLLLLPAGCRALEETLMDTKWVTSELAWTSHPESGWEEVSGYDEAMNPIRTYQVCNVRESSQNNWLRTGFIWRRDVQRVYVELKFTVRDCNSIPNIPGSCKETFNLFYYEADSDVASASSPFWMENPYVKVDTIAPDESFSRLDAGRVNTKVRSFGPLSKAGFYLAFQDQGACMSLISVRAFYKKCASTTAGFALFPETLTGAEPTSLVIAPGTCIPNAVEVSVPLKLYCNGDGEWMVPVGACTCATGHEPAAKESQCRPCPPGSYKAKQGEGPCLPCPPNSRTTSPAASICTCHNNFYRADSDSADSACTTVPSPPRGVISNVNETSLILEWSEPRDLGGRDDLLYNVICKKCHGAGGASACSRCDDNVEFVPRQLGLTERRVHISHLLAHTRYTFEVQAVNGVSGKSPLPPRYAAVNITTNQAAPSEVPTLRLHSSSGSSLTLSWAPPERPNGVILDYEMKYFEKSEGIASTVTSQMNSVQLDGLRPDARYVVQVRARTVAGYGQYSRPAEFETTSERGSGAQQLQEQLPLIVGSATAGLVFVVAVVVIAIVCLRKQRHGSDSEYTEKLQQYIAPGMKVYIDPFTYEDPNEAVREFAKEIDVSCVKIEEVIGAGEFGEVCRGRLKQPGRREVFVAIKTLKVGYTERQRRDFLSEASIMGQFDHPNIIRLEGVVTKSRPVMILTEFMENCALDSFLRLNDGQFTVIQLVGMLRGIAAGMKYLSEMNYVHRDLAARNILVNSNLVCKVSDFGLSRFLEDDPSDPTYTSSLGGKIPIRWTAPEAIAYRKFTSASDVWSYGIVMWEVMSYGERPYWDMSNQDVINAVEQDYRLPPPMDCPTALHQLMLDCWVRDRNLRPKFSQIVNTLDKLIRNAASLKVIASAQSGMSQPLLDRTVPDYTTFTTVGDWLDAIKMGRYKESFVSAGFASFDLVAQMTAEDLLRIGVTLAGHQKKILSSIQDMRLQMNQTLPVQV
To be noted: at 1 µM.

The target of assay [5] is T3, Ephrin type-B receptor 3 (Homo sapiens). The following applies: at 10 µM.
Assay [6] has as its target T4, Ephrin type-B receptor 4 (Homo sapiens) (UniProt P54760).
T4 sequence (whole entry): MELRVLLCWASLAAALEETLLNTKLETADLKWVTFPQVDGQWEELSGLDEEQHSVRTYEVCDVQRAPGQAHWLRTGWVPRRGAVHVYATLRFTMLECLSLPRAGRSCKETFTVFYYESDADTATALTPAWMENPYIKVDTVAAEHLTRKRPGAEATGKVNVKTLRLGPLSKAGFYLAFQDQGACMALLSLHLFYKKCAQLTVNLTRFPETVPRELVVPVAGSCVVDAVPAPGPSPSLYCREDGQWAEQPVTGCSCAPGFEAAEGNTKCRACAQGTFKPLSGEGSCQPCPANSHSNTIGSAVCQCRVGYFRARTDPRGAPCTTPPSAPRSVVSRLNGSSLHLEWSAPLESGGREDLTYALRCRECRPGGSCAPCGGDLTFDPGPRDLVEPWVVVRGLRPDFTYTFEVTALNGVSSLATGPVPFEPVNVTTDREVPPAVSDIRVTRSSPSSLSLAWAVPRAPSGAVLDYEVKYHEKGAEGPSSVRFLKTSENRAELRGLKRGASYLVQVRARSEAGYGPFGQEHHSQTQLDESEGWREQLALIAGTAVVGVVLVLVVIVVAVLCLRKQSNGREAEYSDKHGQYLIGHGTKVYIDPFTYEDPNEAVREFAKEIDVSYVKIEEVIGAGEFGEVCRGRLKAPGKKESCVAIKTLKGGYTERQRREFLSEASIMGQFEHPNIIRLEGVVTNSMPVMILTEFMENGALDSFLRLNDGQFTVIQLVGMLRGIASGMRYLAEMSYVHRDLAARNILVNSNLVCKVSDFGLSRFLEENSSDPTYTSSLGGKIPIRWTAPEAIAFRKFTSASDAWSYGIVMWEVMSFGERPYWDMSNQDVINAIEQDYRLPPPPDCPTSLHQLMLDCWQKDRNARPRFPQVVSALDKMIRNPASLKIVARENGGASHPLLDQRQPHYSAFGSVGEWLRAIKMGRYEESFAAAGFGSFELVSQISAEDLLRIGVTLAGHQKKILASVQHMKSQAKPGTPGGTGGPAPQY
To be noted: at 1 µM.

Assay [7] concerns the target T4, Ephrin type-B receptor 4 (Homo sapiens). The following applies: at 10 µM.
Assay [8] deals with Receptor tyrosine-protein kinase erbB-4 (Homo sapiens) (UniProt Q15303). To be noted: at 1 µM.
Assay [9] has the same target. To be noted: at 10 µM.
Assay [10] has as its target Focal adhesion kinase 1 (Homo sapiens) (UniProt Q05397). The following applies: at 1 µM.

Receptor tyrosine-protein kinase erbB-4 (Homo sapiens), sequence (Q15303 whole entry): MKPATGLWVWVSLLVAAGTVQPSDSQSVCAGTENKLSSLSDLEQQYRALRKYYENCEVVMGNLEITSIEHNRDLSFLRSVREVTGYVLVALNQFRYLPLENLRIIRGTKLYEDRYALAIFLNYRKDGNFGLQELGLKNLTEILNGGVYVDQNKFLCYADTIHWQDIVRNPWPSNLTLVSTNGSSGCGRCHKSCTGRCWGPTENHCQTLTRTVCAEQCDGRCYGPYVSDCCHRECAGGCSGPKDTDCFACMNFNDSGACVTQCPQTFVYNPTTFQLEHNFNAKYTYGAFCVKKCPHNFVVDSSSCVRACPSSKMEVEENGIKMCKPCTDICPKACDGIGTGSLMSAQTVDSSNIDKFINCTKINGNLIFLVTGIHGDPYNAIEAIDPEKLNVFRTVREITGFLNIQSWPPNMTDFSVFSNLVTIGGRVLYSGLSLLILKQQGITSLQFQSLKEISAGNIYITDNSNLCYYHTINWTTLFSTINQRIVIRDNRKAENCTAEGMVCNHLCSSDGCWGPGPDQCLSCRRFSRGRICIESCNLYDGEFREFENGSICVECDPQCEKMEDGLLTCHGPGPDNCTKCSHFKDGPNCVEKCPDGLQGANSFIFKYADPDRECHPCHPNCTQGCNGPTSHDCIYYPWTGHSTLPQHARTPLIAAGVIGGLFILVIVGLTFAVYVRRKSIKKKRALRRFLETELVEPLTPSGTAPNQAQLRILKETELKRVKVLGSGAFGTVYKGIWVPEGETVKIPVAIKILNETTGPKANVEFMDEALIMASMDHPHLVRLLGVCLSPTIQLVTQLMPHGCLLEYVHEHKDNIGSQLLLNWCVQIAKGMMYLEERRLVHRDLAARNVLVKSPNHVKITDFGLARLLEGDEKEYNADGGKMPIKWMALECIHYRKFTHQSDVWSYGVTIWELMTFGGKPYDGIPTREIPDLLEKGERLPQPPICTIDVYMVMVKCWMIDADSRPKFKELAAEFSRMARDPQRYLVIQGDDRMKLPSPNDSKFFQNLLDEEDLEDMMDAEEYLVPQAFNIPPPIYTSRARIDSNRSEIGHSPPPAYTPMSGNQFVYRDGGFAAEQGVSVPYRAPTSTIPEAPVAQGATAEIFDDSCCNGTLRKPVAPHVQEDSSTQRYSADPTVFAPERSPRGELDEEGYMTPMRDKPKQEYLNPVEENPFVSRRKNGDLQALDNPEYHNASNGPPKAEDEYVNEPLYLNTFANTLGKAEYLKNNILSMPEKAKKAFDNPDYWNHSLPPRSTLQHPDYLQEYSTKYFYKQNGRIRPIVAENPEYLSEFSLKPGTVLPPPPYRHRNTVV
Focal adhesion kinase 1 (Homo sapiens), sequence (Q05397 2-1052 limits assumed): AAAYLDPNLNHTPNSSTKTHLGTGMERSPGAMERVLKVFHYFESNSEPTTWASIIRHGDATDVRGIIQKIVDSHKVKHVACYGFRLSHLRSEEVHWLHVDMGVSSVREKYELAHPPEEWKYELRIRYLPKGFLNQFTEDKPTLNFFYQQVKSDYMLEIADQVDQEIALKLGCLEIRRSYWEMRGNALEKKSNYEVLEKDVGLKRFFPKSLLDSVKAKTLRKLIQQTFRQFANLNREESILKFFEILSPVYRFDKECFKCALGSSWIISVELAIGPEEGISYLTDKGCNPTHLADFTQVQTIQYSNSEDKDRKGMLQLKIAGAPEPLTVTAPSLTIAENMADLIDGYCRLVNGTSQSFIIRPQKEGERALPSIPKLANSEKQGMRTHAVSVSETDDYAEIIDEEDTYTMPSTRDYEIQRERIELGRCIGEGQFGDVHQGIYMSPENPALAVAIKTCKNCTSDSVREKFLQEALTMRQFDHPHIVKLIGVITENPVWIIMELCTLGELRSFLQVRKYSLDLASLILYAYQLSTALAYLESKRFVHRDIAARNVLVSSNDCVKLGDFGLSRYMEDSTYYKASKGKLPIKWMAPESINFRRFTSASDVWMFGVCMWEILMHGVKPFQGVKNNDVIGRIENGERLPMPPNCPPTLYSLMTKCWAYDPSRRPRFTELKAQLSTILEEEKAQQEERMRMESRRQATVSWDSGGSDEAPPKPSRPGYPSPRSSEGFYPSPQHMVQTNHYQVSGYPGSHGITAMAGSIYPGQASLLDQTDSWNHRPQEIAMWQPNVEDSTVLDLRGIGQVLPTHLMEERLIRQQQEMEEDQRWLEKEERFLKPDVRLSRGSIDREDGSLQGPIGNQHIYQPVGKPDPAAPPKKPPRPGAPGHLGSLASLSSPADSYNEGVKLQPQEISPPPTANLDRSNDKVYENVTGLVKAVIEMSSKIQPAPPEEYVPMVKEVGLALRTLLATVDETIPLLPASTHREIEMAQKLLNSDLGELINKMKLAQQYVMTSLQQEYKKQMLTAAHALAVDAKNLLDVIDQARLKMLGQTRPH

`O=c1[nH]c2ccccc2n1C1CCN(Cc2ccc(-c3nc4cc5[nH]cnc5cc4nc3-c3ccccc3)cc2)CC1`: the residual activity in [1] was 76%; in assay [2], 119%; in assay [3], 90%; in [4], 123% (inactive); in assay [5], 105%; in assay [6], 109%. Also, the residual activity in assay [7] is 117%; in [8], 99%; in [9], 61%; in [10] it was 143%.

Source of the values: ChEMBL document CHEMBL2218924, “A broad activity screen in support of a chemogenomic map for kinase signalling research and drug discovery” (Biochem J, 2013).
